# Results filed as inconclusive are left out. Activity calls are given as the source filed them. Unless noted, cut-off not given; nearly all actives show AC50 up to about 26 µM.
# Experiments:
# [1] = viability loss in pontine glioma line – cell-based, SU-DIPG-XVII, MIPE5.0, CellTiter-Glo, qHTS, dose response (AID 1347060); conditions: CellTiter-Glo ATP luminescence;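 on AC50: cells exposed to compound for 48 hours before viability readout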
# [2] = viability loss in pontine glioma line – cell-based, SU-DIPG-XXV, MIPE5.0, CellTiter-Glo, qHTS, dose response (AID 1347065); conditions: CellTiter-Glo ATP luminescence;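 further: cells exposed to compound for 48 hours before ATP readout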
# [3] = growth inhibition of DIPG cells – cell-based, MIPE5.0 library, qHTS (AID 1347068; cut-off not given, nearly all actives have IC50 up to about 30 µM;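 on IC50: cells exposed to compound for 48 hours before viability readout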); conditions: SU-DIPG-XXV viability
# [4] = viability loss in pontine glioma line – cell-based, SU-DIPG-XIII, MIPE5.0, CellTiter-Glo, qHTS, dose response (AID 1347064; cut-off not given, nearly all actives have AC50 up to about 23 µM;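 on AC50: cells exposed to compound for 48 hours before the viability read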); conditions: CellTiter-Glo ATP luminescence
# [5] = growth inhibition of DIPG cells – cell-based, MIPE4.0 library, CellTiter-Glo luminescence, qHTS (AID 1347066; cut-off not given, nearly all actives have AC50 up to about 30 µM;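 further: cells exposed to compound for 48 hours before readout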); conditions: SU-DIPG-VI viability, CellTiter-Glo ATP luminescence
# [6] = JHH-DIPG-1 glioma cell viability, MIPE5.0 library, CellTiter-Glo luminescence, qHTS (AID 1347067); conditions: JHH-DIPG-1 glioma viability, CellTiter-Glo ATP luminescence;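 further: cells exposed to compound for 48 hours before readout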
# [7] = viability loss with induced miR-34 in A549 – imaging, A549 dox-inducible miR-34, nuclei and caspase counts, primary screen (AID 1347080;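 active means compounds whose cell count with miR-34 switched on is under 0.7 times the count with it off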); conditions: A549 miR-34 inducible, Hoechst nuclei count, 48 h
# [8] = MELAS cybrid and Rieske KO viability enhancers – cell-based, MELAS cybrids, Rieske KO mouse fibroblasts, CellTiter-Glo, primary screen (AID 1508586;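 active means mean z-score across replicates of 1.96 or higher in either the MELAS or the Rieske mutant cell line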;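 further: z relative to plate mean and SD of compound and empty wells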); conditions: low glucose
# [9] = growth inhibition, single agent or in combination, cell-based, chromothripsis tumors, cisplatin or BGB combos (AID 1671449; in the data active means inhibition above about 80%;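 further: cells exposed for 96 hours; 0% = vehicle DMSO and 100% = killing by high DMSO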); conditions: LFS_MB_P medulloblastoma cells
# [10] = growth inhibition, single agent and combos, cell-based, chromothripsis tumors, cisplatin or BGB combos (AID 1671450; in the data active means inhibition above about 80%;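 further: cells exposed to compound for four days; 0% = vehicle DMSO and 100% = cell killing by high DMSO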); conditions: HDN33 neuroblastoma cells, stronger effect = higher value
# [11] = growth inhibition, single agents and combos, ICB984, cell-based, cisplatin or BGB combos, synergistic combos for chromothripsis tumors (AID 1671451; call rule not given here;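 further: cells exposed for 96 hours before readout; 0% = vehicle DMSO and 100% = killing by high DMSO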); conditions: ICB984 medulloblastoma cells, drug combinations, stronger effect = higher value
# [12] = growth inhibition, single agents and combos, LFS_MB_1R, cell-based, cisplatin or BGB combos, synergistic combos for chromothripsis tumors (AID 1671452; in the data active means inhibition above about 80%;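 further: cells exposed for 96 hours before readout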); conditions: LFS_MB_1R medulloblastoma cells, stronger effect = higher value
# [13] = growth inhibition, single agents and combos, HTB85, cell-based, BGB or cisplatin IC20 combos, synergistic combos for chromothripsis tumors (AID 1671453; in the data active means inhibition above about 80%;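 further: cells exposed for 96 hours before readout; 0% = vehicle DMSO and 100% = high DMSO killing control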); conditions: HTB85 osteosarcoma cells, drug combinations, stronger effect = higher value
# [14] = growth inhibition, single agents and combos, CRL2098, cell-based, BGB or cisplatin IC20 combos, synergistic combos for chromothripsis tumors (AID 1671454; in the data active means inhibition above about 80%;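 further: cells exposed for 96 h before readout; 0% = vehicle DMSO and 100% = killing by high DMSO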); conditions: CRL2098 osteosarcoma cells, drug combinations, stronger effect = higher value
# [15] = growth inhibition, single agents and combos, HD-MB03, cell-based, BGB or cisplatin IC20 combos, synergistic combos for chromothripsis tumors (AID 1671455; in the data active means inhibition above about 83%;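 further: 0% = vehicle DMSO and 100% = high DMSO as cytotoxic control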); conditions: HD-MB03 medulloblastoma cells, stronger effect = higher value
# [16] = growth inhibition, single agents and combos, UWB1.289, cell-based, BGB or cisplatin combos, synergistic combos for chromothripsis tumors (AID 1671456; in the data active means inhibition above about 80%;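 further: cells exposed to compound for four days; 0% = vehicle DMSO and 100% = killing by high DMSO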); conditions: UWB1.289 ovarian carcinoma cells, stronger effect = higher value
# [17] = growth inhibition, single agents and combos, LFS_MB_2R, cell-based, cisplatin combos, synergistic combos for chromothripsis tumors (AID 1671457; in the data active means inhibition above about 80%;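 further: cells exposed to compound for four days before readout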); conditions: LFS_MB_2R medulloblastoma cells, stronger effect = higher value
# [18] = growth inhibition, MDA-MB-436, cell-based, BGB or cisplatin combos, synergistic combos for chromothripsis tumors (AID 1671458; call rule not given here;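 further: cells exposed for 96 hours; 0% = vehicle DMSO and 100% = killing by high DMSO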); conditions: MDA-MB-436 breast carcinoma growth inhibition, drug combinations, stronger effect = higher value
# [19] = UWB1.289_BRCA1 ovarian cancer growth, cell-based, BGB or cisplatin combinations (AID 1671459; in the data active means inhibition above about 80%); conditions: UWB1.289 BRCA1 ovarian carcinoma, drug combinations, stronger effect = higher value
# [20] = drug combination toxicity in non-malignant astrocytes – cell-based, BGB or cisplatin IC20 combos, cytotoxicity control for chromothriptic childhood tumor combination screen (AID 1671460; in the data active means inhibition above about 80%;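 further: cells exposed to compounds for 96 hours before viability readout; 0% = vehicle and 100% = killing control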); conditions: Human astrocytes, viability inhibition, drug combinations, at 0.5 µM, stronger effect = higher value
# [21] = BT084 cell growth, single and combined drugs, ICGC_MB145, cisplatin and BGB IC40 combos (AID 1671461; in the data active means inhibition above about 80%;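 further: cells exposed to drugs for 96 hours; 0% = vehicle DMSO and 100% = high DMSO full killing control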); conditions: BT084 medulloblastoma cells, drug combinations, stronger effect = higher value
# [22] = RCMB18 cell growth, single agent and combined, cisplatin and BGB IC40 combos (AID 1671462; in the data active means inhibition above about 80%;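 further: cells exposed to compound for four days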); conditions: RCMB18 medulloblastoma cells, stronger effect = higher value
# [23] = CRL1545 cell growth, single agent and combined, cisplatin and BGB IC20 combos (AID 1671464; in the data active means inhibition above about 80%;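 further: cells exposed to compound for 96 hours before readout; 0% = vehicle DMSO and 100% = high DMSO killing control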); conditions: CRL1545 osteosarcoma cells, stronger effect = higher value
# [24] = measured here: combination with BGB IC40, at 0.05 µM
# [25] = measured here: with BGB IC20 combination, at 0.5 µM
# [26] = measured here: with cisplatin IC20 combination, at 0.5 µM
# [27] = measured here: combination with cisplatin, at 0.5 µM
# [28] = measured here: combination with cisplatin, at 5 µM
compound,measurement,setting,value
Cn1c(/C=C/CO)c(CO)c2c1C(=O)C=C(N1CC1)C2=O,outcome,[1],inactive
same,outcome,[2],inactive
same,outcome,[3],inactive
COc1ccc(N(C(=O)Oc2c(C)cccc2C)c2ccnc(Nc3ccc(N4CCN(C)CC4)cc3)n2)c(OC)c1,AC50,[1],10.5 µM (active)
same,AC50,[4],14.8 µM (active)
same,AC50,[2],10.5 µM (active)
same,outcome,[5],inactive
same,AC50,[6],16.6 µM (active)
same,IC50,[3],20.9 µM (active)
same,fold change,"[7]; stronger effect = lower value, cell number ratio, induced over uninduced",0.826 (inactive)
same,fold change,[7]; measured here: relative caspase fold change +Dox/-Dox,0.474
same,cell count,"[7]; measured here: total cells with miR-34 induction, stronger effect = lower value",5990
same,cell count,[7]; measured here: total cells without miR-34 induction,7250
same,z-score,"[8]; MELAS cybrid survival, CellTiter-Glo 48 h, stronger effect = higher value",0.0994 (inactive)
same,z-score,"[8]; Rieske KO mouse fibroblast survival, CellTiter-Glo 72 h",-1.32
CC(=O)OC[C@H]1O[C@@H]([S-])[C@H](OC(C)=O)[C@@H](OC(C)=O)[C@@H]1OC(C)=O.CC[PH+](CC)CC.[Au],AC50,[1],1.05 µM (active)
same,AC50,[4],1.66 µM (active)
same,AC50,[2],1.18 µM (active)
same,AC50,[6],1.32 µM (active)
same,IC50,[3],2.63 µM (active)
C[C@H]1[C@H](O)[C@@H](C)/C=C/C=C/CC/C=C/C=C/C=C/C=C/[C@H](O[C@@H]2O[C@H](C)[C@@H](O)[C@H](N)[C@@H]2O)C[C@@H]2O[C@](O)(C[C@@H](O)[C@H](O)CC[C@@H](O)C[C@@H](O)C[C@@H](O)CC(=O)O[C@H]1C)C[C@H](O)[C@H]2C(=O)O,outcome,[1],inactive
same,outcome,[4],inactive
same,outcome,[2],inactive
same,outcome,[6],inactive
same,outcome,[3],inactive
COc1cc(C)[nH]c(=O)c1CNC(=O)c1c(C)n([C@H](C)C2CCN(CC(F)(F)F)CC2)c2ccccc12,outcome,[1],inactive
same,outcome,[2],inactive
same,outcome,[6],inactive
Cn1c(COP(=O)(NCCBr)NCCBr)cnc1[N+](=O)[O-],AC50,[1],20.9 µM (active)
same,outcome,[4],inactive
same,outcome,[2],inactive
same,outcome,[6],inactive
same,outcome,[3],inactive
same,inhibition,"[9]; at 0.5 µM, stronger effect = higher value",16.6% (inactive)
same,inhibition,"[9]; measured here: combination with BGB IC20, at 0.005 µM",-38.7%
same,inhibition,"[9]; measured here: combination with BGB IC40, at 0.005 µM",-32.5%
same,inhibition,[9]; [24],-39.8%
same,inhibition,"[9]; measured here: combination with cisplatin, at 0.5 µM, stronger effect = higher value",62.9%
same,inhibition,"[9]; measured here: combination with cisplatin, at 5 µM, stronger effect = higher value",-58.8%
same,inhibition,"[10]; BGB combo, at 5 µM",19.8%
same,inhibition,[10]; at 0.5 µM,-18.8% (inactive)
same,inhibition,"[10]; cisplatin combo, at 5 µM",19.2%
same,inhibition,[10]; [25],-21.2%
same,inhibition,[10]; [26],-10.2%
same,inhibition,"[10]; single agent, at 5 µM",80.3%
same,inhibition,"[11]; BGB IC20 combo, at 0.005 µM",-13.2%
same,inhibition,"[11]; BGB IC40 combo, at 0.005 µM",-25.1%
same,inhibition,"[11]; BGB IC40 combo, at 0.05 µM",-34.6%
same,inhibition,[11]; at 0.5 µM,-26% (inactive)
same,inhibition,"[11]; cisplatin combo, at 0.05 µM",-39.4%
same,inhibition,"[11]; cisplatin combo, at 0.5 µM",-24.4%
same,inhibition,"[11]; cisplatin combo, at 5 µM",-33.7%
same,inhibition,"[11]; measured here: 5 uM single agent, at 5 µM",-29.2%
same,inhibition,[12]; at 0.5 µM,-28.2% (inactive)
same,inhibition,[12]; [24],-23.6%
same,inhibition,[12]; [27],-60.8%
same,inhibition,[12]; [28],3.76%
same,inhibition,[13]; at 0.5 µM,-13.1% (inactive)
same,inhibition,"[13]; measured here: with BGB IC20, at 0.5 µM",-24.6%
same,inhibition,"[13]; measured here: with BGB IC20, at 5 µM",10.3%
same,inhibition,"[13]; measured here: with cisplatin IC20, at 0.5 µM",-0.449%
same,inhibition,"[13]; measured here: with cisplatin IC20, at 5 µM",2.49%
same,inhibition,"[13]; single agent, at 5 µM",1.71%
same,inhibition,[14]; at 0.5 µM,-67.6% (inactive)
same,inhibition,"[14]; measured here: combination with BGB at IC20, at 0.5 µM",-30.9%
same,inhibition,"[14]; measured here: combination with cisplatin at IC20, at 0.5 µM",-117%
same,inhibition,[15]; at 0.5 µM,-3.14% (inactive)
same,inhibition,"[15]; measured here: combo with BGB at IC20, at 0.5 µM",-10.4%
same,inhibition,"[15]; measured here: combo with cisplatin at IC20, at 0.5 µM",4.61%
same,inhibition,[16]; at 0.5 µM,3.29% (inactive)
same,inhibition,"[16]; measured here: inhibition with BGB combination, at 0.05 µM",-25.1%
same,inhibition,"[16]; measured here: inhibition with cisplatin combination, at 0.05 µM",-14.8%
same,inhibition,[17]; at 0.5 µM,-29.8% (inactive)
same,inhibition,[17]; [27],-33.9%
same,inhibition,[17]; [28],-23.3%
same,inhibition,[18]; at 0.5 µM,-13.5% (inactive)
same,inhibition,"[18]; measured here: BGB combination, at 0.5 µM",-12%
same,inhibition,"[18]; measured here: BGB combination, at 5 µM",10.1%
same,inhibition,"[18]; measured here: cisplatin combination, at 0.5 µM",-29.2%
same,inhibition,"[18]; measured here: cisplatin combination, at 5 µM",7.72%
same,inhibition,"[19]; BGB combination, concentration series, at 5 µM",-3.84%
same,inhibition,[19]; at 0.5 µM,-16% (inactive)
same,inhibition,"[19]; cisplatin combination, concentration series, at 5 µM",-17.2%
same,inhibition,[20],-2.6% (inactive)
same,inhibition,[20]; measured here: combo with BGB IC20,-17%
same,inhibition,[20]; measured here: combo with cisplatin IC20,9.13%
same,inhibition,[21]; at 0.5 µM,-25.1% (inactive)
same,inhibition,"[21]; cisplatin combination, at 0.5 µM",-38.4%
same,inhibition,"[21]; cisplatin combination, at 5 µM",-11.7%
same,inhibition,"[21]; measured here: BGB IC40 combination 0.05 uM, at 0.05 µM",14.8%
same,inhibition,"[21]; single agent, at 5 µM",-36.3%
same,inhibition,[22]; at 0.5 µM,-3.65% (inactive)
same,inhibition,"[22]; cisplatin combo, at 5 µM",1.65%
same,inhibition,"[22]; measured here: BGB IC40 combination, at 0.05 µM",-12.5%
same,inhibition,[22]; [27],13.3%
same,inhibition,"[22]; single agent, at 5 µM",-38.1%
same,inhibition,[23]; at 0.5 µM,-36.2% (inactive)
same,inhibition,[23]; [25],-10%
same,inhibition,[23]; [26],-51.7%
same,inhibition,"[23]; single agent, at 0.05 µM",-14%
same,inhibition,"[23]; single agent, at 5 µM",52.6%
